Values without a mark were called inactive.
The compounds below were run on Vero E6 infected with SARS-CoV-2 (assay: inhibition of SARS-CoV-2 cytopathic effect; higher = more antiviral protection, active = above 15). Settings: 10000 nM; 48 h.

Structure (SMILES)	inhibition of SARS-CoV-2 cytopathic effect
CCCOc1ccc2[nH]c(NC(=O)OC)nc2c1 [oxibendazole]	-0.04%
O=C(O)C(Cl)Cl [dichloroacetate]	2.63%
O=C(O)c1ccc(OCCn2ccnc2)cc1 [dazoxiben]	-0.65%
C[C@@H](NCc1cc(Br)cc2nc(O)c(O)nc12)P(=O)(O)O	-3.97%
CC[C@H](C)[C@H](N)C1=N[C@H](C(=O)N[C@@H](CC(C)C)C(=O)N[C@H](CCC(=O)O)C(=O)N[C@H](C(=O)N[C@H]2CCCCNC(=O)[C@H](CC(N)=O)NC(=O)[C@@H](CC(=O)O)NC(=O)[C@H](Cc3cnc[nH]3)NC(=O)[C@@H](Cc3ccccc3)NC(=O)[C@H]([C@@H](C)CC)NC(=O)[C@@H](CCCN)NC2=O)[C@@H](C)CC)CS1 [bacitracin]	-0.85%
CCOc1ccc(NC(=S)N2CCC(C(O)(c3ccccc3)c3ccccc3)CC2)cc1	-4.05%
CCN1CCN(Cc2ccc(-c3cc4c(N[C@H](C)c5ccccc5)ncnc4[nH]3)cc2)CC1	-16%
C[C@](O)(COc1ccc(C#N)cc1)C(=O)Nc1ccc(C#N)c(C(F)(F)F)c1 [ostarine]	1.37%
COc1ccc2c(c1)C(C(=O)N(Cc1ccc(N(C)C)cc1)c1ccc(C(C)C)cc1)CCC2 (stereo not given)	-3.29%
CCS(=O)(=O)CCn1c([N+](=O)[O-])cnc1C [tinidazole]	-0.87%
CCOc1ccccc1OC(c1ccccc1)C1CNCCO1 (stereo not given) [reboxetine]	-1.59%
CCNC(=O)CCC/C=C\C[C@@H]1[C@@H](/C=C/[C@@H](O)CCc2ccccc2)[C@H](O)C[C@@H]1O [bimatoprost]	3.04%
CCOC(=O)c1ncc2[nH]c3cccc(OC(C)C)c3c2c1C	7.71%
Cn1c(=O)c2c(ncn2CCOC(=O)C(C)(C)Oc2ccc(Cl)cc2)n(C)c1=O [etofylline-clofibrate]	-0.53%
COc1ccc2cc1Oc1ccc(cc1)C[C@H]1c3c(cc4c(c3Oc3cc5c(cc3OC)CCN(C)[C@@H]5C2)OCO4)CCN1C [cepharanthine]	21.3% (active)
COc1cc(C(=O)N(CC[C@H]2CCCN2C)C/C(C)=C/c2ccccc2F)cc(OC)c1OC (racemic)	-1.76%
CC(C)(C)c1cc(C(C)(C)C)c2c(c1)C(O)(C(F)(F)F)C(=O)O2 (racemic)	-1.15%
O=C(O)Cn1c2c(c3cc(F)ccc31)CN(C(=O)c1cccc3ccccc13)CC2 [setipiprant]	-0.76%
O=c1[nH]c(CCl)nc2sc3c(c12)CCCC3	12.3%
O=C(Nc1ccc(C(=O)O)c(O)c1)c1ccccc1 [benzoylpas]	-0.85%

Structure (SMILES)	inhibition of SARS-CoV-2 cytopathic effect
C/C(=N\c1ccccc1N)c1c(C)cc(=O)n(O)c1O	1.35%
CNC(=O)c1c(I)c(C(=O)NCC(=O)Nc2c(I)c(C(=O)O)c(I)c(C(=O)NCCO)c2I)c(I)c(N(C)C(C)=O)c1I [ioxaglic-acid]	0.41%
O=C(O)CCC(=O)OC[C@@H](NC(=O)C(Cl)Cl)[C@H](O)c1ccc([N+](=O)[O-])cc1 [chloramphenicol-sodium-succinate]	1.6%
CC(C)(C#N)c1ccc(N2C(=O)OCc3cnc4ccc(-c5cnc6ccccc6c5)cc4c32)cc1	4.4%
Cc1ccc2c(-c3ccccc3)nc(=O)n(C(C)C)c2c1 [proquazone]	-0.55%
Cc1cccc(NC(=O)N[C@@H]2N=C(c3ccccc3)c3ccccc3N(C)C2=O)c1	0.03%
C[C@@H]1CN(c2c(F)c(N)c3c(=O)c(C(=O)O)cn(C4CC4)c3c2F)C[C@H](C)N1 [sparfloxacin]	-2.31%
CO[C@@H]1[C@@H](O[C@@H]2O[C@H](C)[C@@H](O[C@H]3C[C@@](C)(O)[C@@H](OC(=O)CC(C)C)[C@H](C)O3)[C@H](N(C)C)[C@H]2O)[C@@H](CC=O)C[C@@H](C)[C@@H](O)/C=C/C=C/C[C@@H](C)OC(=O)C[C@H]1OC(C)=O [josamycin]	-7.02%
CCN1CCC[C@H]1CNC(=O)c1c(OC)ccc(Br)c1OC [remoxipride]	-1.54%
CC(C)CC(=O)N[C@H](C(=O)N[C@H](C(=O)N[C@@H](CC(C)C)[C@@H](O)CC(=O)N[C@@H](C)C(=O)N[C@@H](CC(C)C)[C@@H](O)CC(=O)O)C(C)C)C(C)C [pepstatin]	-4.53%
COc1cc2c(cc1OC)[C@@H](Cc1cc(OC)c(OC)c(OC)c1)[N+](C)(CCCOC(=O)CC/C=C/CCC(=O)OCCC[N+]1(C)CCc3cc(OC)c(OC)cc3[C@H]1Cc1cc(OC)c(OC)c(OC)c1)CC2 (stereo not given in full) [mivacurium]	0.83%
COc1cc2ncnc(Nc3ccc(Cl)cc3F)c2cc1OC	-11.2%
Cn1nnc(-c2ccc(-c3ccc(N4C[C@H](CO)OC4=O)cc3F)cn2)n1 [tedizolid]	-0.79%
CCc1c(-c2ccccc2)c(-c2ccccc2)nn1-c1ccccc1-c1cccc(OCC(=O)O)c1	-0.58%
COc1cc2c(cc1Cc1cccc(Cl)c1F)c(=O)c(C(=O)O)cn2[C@H](CO)C(C)C [elvitegravir]	-6.71%
Cc1ccc2c(c1)[C@]13CCCC[C@@H]1[C@H](C2)N(C)CC3 [dimemorfan]	0.98%
COC(=O)N[C@H](C(=O)N1CCC[C@H]1c1ncc(-c2ccc(-c3ccc(-c4cnc([C@@H]5CCCN5C(=O)[C@@H](NC(=O)OC)C(C)C)[nH]4)cc3)cc2)[nH]1)C(C)C [daclatasvir]	-0.59%
COC(=O)Nc1nc2cc(C(=O)c3ccccc3)ccc2[nH]1 [mebendazole]	0.89%
c1ccc(CN(CC2=NCCN2)c2ccccc2)cc1 [antazoline]	-3.78%
C[C@]12C=CC(=O)C=C1CC[C@@H]1[C@@H]2[C@@H](O)C[C@@]2(C)[C@H]1CC[C@]2(O)C(=O)COC(=O)CCC(=O)O [prednisolone-hemisuccinate]	1.85%

From the supplement of paper PMC13380429
